In the library only some 9.4% were active in any assay of this set; here they are far more common.
SARS PLpro yeast = qHTS of Yeast-based Assay for SARS-CoV PLP; Potency, µM (highest dose often 32.9 µM), inactives show top-dose activity, positive = growth rescue, actives largely listed as activators; AID 485353, 2010; S. cerevisiae expressing SARS-CoV PLpro, growth rescue; 0.19% of 330,000 active; calls by dose curve; note: 0% is about no effect; nearly all actives have a fitted effect of over 55% in size
AMA1 RON2 block = qHTS for Inhibitors of AMA1-RON; Towards Development of Antimalarial Drug Lead: Primary Screen | Potency, µM (series often up to 58.2 µM), for inactives: at the top dose activity change, negative = inhibition, usual class: inhibitors | AlphaScreen AMA1-biotinylated RON2 peptide binding | 0.2% of 360,000 active | AID 720542, 2013 | Plasmodium falciparum AMA1 (3D7) - RON2 peptide interaction;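 note: 0% = vehicle wells and -100% = peptide control; nearly all actives have a fitted effect of over 45% in size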
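AMA1 (3D7) with his tag at 25 nM final met compounds first, then biotinylated RON2 peptide at 25 nM; detection used donor plus acceptor beads, 10 µg/mL apiece, read by AlphaScreen after 30 min at room temperature.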
Pf growth 96h = Primary qHTS for delayed death inhibitors of the malarial parasite plastid, 96 hour incubation; Potency, µM (series often up to 28.7 µM), for the others: top-dose activity change, negative = inhibition, actives largely listed as inhibitors; AID 504834, 2011; 6.9% of 320,000 active; P. falciparum luciferase reporter growth, 96 h; note: % is set by controls: 0 for no effect and ±100 for the full control effect
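Infected RBCs, 2% Hct / 0.05% parasitemia final; luciferase-reporter P. falciparum; cpd 96 h, 37 C, 5% CO2; luciferase detection reagent; luminescence.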
Pf growth 48h = Primary qHTS for delayed death inhibitors of the malarial parasite plastid, 48 hour incubation. 5.9% of 310,000 active. P. falciparum luciferase growth in erythrocytes, 48 h. Potency, µM (highest dose often 28.7 µM), for inactives: top-dose activity change, negative = inhibition, actives largely listed as inhibitors; note: % is set by controls: 0 for no effect and ±100 for the full control effect
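Compounds are pin-transferred into medium, infected erythrocytes (2% hematocrit, 0.1% parasitemia final) are added, and plates sit one parasite generation at 37 C in 5% CO2. Detection reagent is then added and luminescence measured.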
Numbers without * were called inactive; ? = inconclusive; . = no result given; [ ] = remark or other dose. Unless noted, calls come from the whole dose curve; as a rule, active = well fitted curve in the direction sought with a large enough effect; inconclusive = small, poorly fitted or top-dose-only effect, or another doubt; inactive = no such curve, though single readings can be large; an effect the other way counts as inactive or inconclusive. Potency is the fitted concentration of half-maximal effect.

SMILES	SARS PLpro yeast	AMA1 RON2 block	Pf growth 96h	Pf growth 48h
Cc1ccc(C)c(S(=O)(=O)c2c(N)n(/N=C/c3ccco3)c3nc4ccccc4nc23)c1	5%	-4%	?	10µM*
CCNc1ccccc1CP(=O)(c1ccccc1)c1ccccc1O (stereo not drawn)	0%	?	12µM*	13µM*
O=C(Nc1ccc(Oc2ccc(C(F)(F)F)cn2)c(Cl)c1)C1CC1	-9%	6%	12µM*	?
CC(C)CCn1c(N)c(S(=O)(=O)c2cccs2)c2nc3ccccc3nc21	-5%	9%	?	?
COc1ccc(NC(=O)CN2C(=O)N(C)Cc3ccccc32)c(C)c1	6%	-7%	15µM*	5%[5.75 µM]
Cc1occc1-c1nnc(SCC(=O)N2CCc3ccccc32)o1	3%	12%	5.2µM*	-16%
Cc1cc(C)c(C2C(C#N)=C(N)Oc3n[nH]c(C)c32)cc1CN1CCCC1 (stereo not drawn)	-4%	2%	-19%	-3%
CO/N=C/C(c1ccc(Cl)nc1)S(=O)(=O)c1ccccc1 (stereo not drawn)	1%	7%	-3%	-16%
Cc1cc(C)n(C(=O)c2cc(F)c(F)cc2C)n1	0%	0%	8%	11%
COc1ccc(Cc2nnc(SCC(=O)N3CCCC(C)C3)o2)cc1 (stereo not drawn)	0%	1%	?	7.4µM*
CC1(C)SC2C(N3C(=O)C(c4ccccc4)NC3(C)C)C(=O)N2C1C(=O)O (stereo not drawn)	.	.	7%	-1%
Cc1cnc(C(=O)N2CCCC(C(=O)c3ccc(Cl)cc3C)C2)cn1 (stereo not drawn)	-2%	0%	?	10%
CCOc1ccc(N(C(=O)c2cnsn2)C(C(=O)NC2CCCCC2)c2ccncc2)cc1 (stereo not drawn)	13%	-9%	1.2µM*	?
CCOCCCn1c(SCC(=O)Nc2oc(C)c3c(C)n[nH]c(=O)c23)nc2ccccc2c1=O	.	-19%	.	.
O=C(NNc1cccc(Cl)n1)Nc1cccc(Cl)c1	2%	-4%	13µM*	.
CSCC[C@@H](C(=O)NCc1cccs1)N1Cc2ccccc2C1=O	2%	-3%	8.3µM*	.
CC1CCCCN1Cc1c(O)ccc2c(=O)c(-c3nc4ccccc4s3)c(N)oc12 (stereo not drawn)	14%	70%	1µM*	0.83µM*
CCN(c1ccccc1)S(=O)(=O)c1ccc(C(=O)N(CCCN(C)C)c2nc3c(C)cccc3s2)cc1	-1%	-17%	9.3µM*	15µM*
CCC(C)Sc1cccc(-c2nc3ccccn3c2NCc2ccccc2)c1 (stereo not drawn)	-2%	16%	.	.
Cc1nn2c(N3CCOCC3)cc(C(C)C)nc2c1-c1ccccc1	-2%	16%	-10%	-10%
O=C(Nc1ccccc1)N(Cc1ccc(Cl)cc1)CC(O)C(F)(F)F (stereo not drawn)	-7%	-5%	6%	15µM*
CS(=O)(=O)Cc1nc2ccccc2oc1=O	-29%	-26%	6.6µM*	?
CCOc1ccc2nc(NC(NC(C)=O)(C(=O)OC)C(F)(F)F)sc2c1 (stereo not drawn)	3%	3%	7.4µM*	5%
COc1ccc(N(C(=O)CNC(=O)c2ccco2)C(C(=O)NC2CCCCC2)c2ccncc2)cc1 (stereo not drawn)	0%	-3%	0%	1%
Cc1cccc(-n2c(C)c(-c3ccccc3)[nH]c2=S)c1	27%	25%	9.3µM*	?
Nc1nc(N2CCOCC2)nc2ccccc12	-10%	-5%	.	4%
Cc1oc(-c2ccccc2F)nc1CS(=O)(=O)CC(=O)N1CCOCC1	4%	11%	9.3µM*	5%
O=C(COC(=O)c1cncc(Br)c1)Nc1nc(-c2ccc(F)cc2)cs1	1%	5%	43%	58%
c1ccc2c(c1)nc(NCc1ccc3c(c1)OCO3)n2CCN1CCOCC1	-1%	3%	21%	-22%
CC(C)(C)C(=O)/C=C1\SCC(=O)N1CC(=O)N1CCN(c2ccccc2)CC1	-5%	-2%	.	.

Source: PubChem BioAssay
